# Measured values published in PubChem BioAssay (NCATS).
# Where “and” joins values, the source holds several entries; their conditions need not be identical. Equal values may be shown once. Inconclusive results are not listed. Entries that show only a call come without a potency. Calls of active or inactive are those of the source. Unless noted, calls follow the shape of the dose curve; as a rule, active = well fitted curve in the direction sought with a large enough effect; inconclusive = small, poorly fitted or top-dose-only effect, or another doubt; inactive = no such curve, though single readings can be large; an effect the other way counts as inactive or inconclusive.
# Legend:
# [1] = qHTS Assay for Identifying Gametocytocidal Compounds (AID 743244); also: potency is read from the fitted curve at half-maximal effect;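 as to max response: actives lower the fluorescent signal which means gametocytes are killed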; details: P. falciparum 3D7 stage III-V gametocytes, alamarBlue, 72 h; max response: stronger effect = lower value
# Outline: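 P. falciparum 3D7 stage III–V gametocytes (20,000 cells/well) were exposed to compounds for 72 h at 37 °C, 5% CO2. AlamarBlue was then added for 24 h; decreased resorufin fluorescence (Ex 525/Em 598 nm) indicated loss of viability.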
# [2] = qHTS assay to identify small molecule inhibitors of chordoma cells - UCH-1 (AID 1259355); also: nearly all actives have a fitted effect of over 55% in size; also: potency is read from the fitted curve at half-maximal effect
# Outline: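 Seed 800 cells per well; incubate overnight at 37 C, 5% CO2. Add test compounds (15 concentrations), then the auranofin–topoisomerase-agent combination. Incubate 48hr, add CellTiter-Glo, wait 30min, read luminescence.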
# [3] = qHTS assay to identify small molecule inhibitors of chordoma cells - UCH-2 (AID 1259356); also: potency is read from the fitted curve at half-maximal effect
# [4] = qHTS profiling for inhibitors of Plasmodium falciparum (3D7) proliferation (AID 743322; call rule not given here;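 also: infected erythrocytes exposed to compound for 72 h before lysis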); details: P. falciparum 3D7 proliferation; at 28.7 µM (top of the series) unless noted
# Outline: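 Erythrocytes infected with P. falciparum (0.3% parasitemia, 2.5% hematocrit) incubated with compounds 72 h at 37 C, 5% CO2. Lysis with saponin/Triton buffer containing SYBR Green I, overnight at room temperature in the dark; DNA fluorescence (485/535 nm) normalised to 0.29 uM artemisinin and DMSO.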
# [5] = qHTS profiling for inhibitors of Plasmodium falciparum (DD2) proliferation (AID 743323; call rule not given here); details: lower = more inhibition; at 28.7 µM (top of the series) unless noted
# Description: Plasmodium falciparum is a virulent malarial parasite that kills 1-2 million people worldwide each year. Transmitted by mosquitoes, the sporozoite form of the parasite enters the blood stream to infect hepatocytes, where they become merozoites that infect red blood cells (erythrocytes). Within erythrocytes, merozoites begin a […] cycle of growth and division, after which the parasite is released to infect new red blood cells. Gametocytes, which form within erythrocytes as well, circulate in the bloodstream and are ingested by the mosquito, thereby completing the life cycle. To profile malarial isolates for differential chemical responses and to identify inhibitors of malarial growth, an assay that measures P. falciparum growth and replication within erythrocytes was employed. This assay uses a DNA binding fluorescent dye (SYBR Green) to detect parasite DNA following cell lysis. Because mature erythrocytes lack DNA, only Plasmodium-derived DNA is detected.
# The SYBR Green viability assay was adapted from a method described previously (Plouffe et al., 2008). For screening 3 ul culture medium was dispensed into 1536 well black clear bottom plates (Aurora Biotechnologies) using a Multidrop Combi (Thermo Fisher Scientific Inc.), 23 nL compounds in DMSO were added by a pin tool (Kalypsys), and 5 ul of erythrocytes infected with P. falciparum (0.3% parasitemia, 2.5% hematocrit final concentration) were added. The plates were incubated at 37 C in a humidified incubator in 5% CO2 for 72 h, and 2 ul lysis buffer (20 mM Tris HCl, 10 mM EDTA, 0.16% saponin, […]% triton X, 10X SYBR Green I supplied as 10,000X […] by Invitrogen) was added to each well. The plates were mixed for 25 sec with gentle shaking and incubated overnight at room temperature in the dark. The following morning, fluorescence intensity at 485(14) nm excitation and 535(25) nm emission wavelengths was measured on an EnVision (Perkin Elmer) plate reader. Plate reads were normalized relative to the control inhibitor (0.29 uM artemisinin) and vehicle (DMSO) wells present on each plate and then corrected by an algorithm using vehicle-only control plates at the beginning and end of the compound plate stack.
# [6] = qHTS profiling for inhibitors of Plasmodium falciparum (HB3) proliferation (AID 743324); details: Plasmodium falciparum HB3 blood-stage proliferation; at 28.7 µM (top of the series) unless noted
# Outline: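 P. falciparum HB3 grown in erythrocytes (0.3% parasitemia, 2.5% hematocrit final) with compound for 72 h at 37 C, 5% CO2. Parasite DNA detected by SYBR Green after saponin/triton lysis overnight; normalized to 0.29 uM artemisinin and DMSO.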
smiles,measurement,setting,value
O=P(O)(O)OC[C@H](O)CO,max response,[1],-1.62% (inactive)
same,Potency,[2],inactive
same,Potency,[3],inactive
O=C1NCCN1c1ncc([N+](=O)[O-])s1,max response,[1],-6.09% (inactive)
same,Potency,[2],inactive
same,Potency,[3],inactive
CN=C1C=CC(=C(c2ccc(N(C)C)cc2)c2ccc(N(C)C)cc2)C=C1,Potency,[1],3.55 µM (active)
same,Potency,[2],15.8 µM (active)
same,Potency,[3],9.2 µM (active)
O=P(O)(O)OP(=O)(O)OP(=O)(O)O,max response,[1],1.26% (inactive)
same,Potency,[2],inactive
same,Potency,[3],inactive
CN(Cc1ccccc1)Cc1ccccc1,max response,[1],1.68% (inactive)
same,Potency,[2],inactive
same,Potency,[3],inactive
CCN(CC)CCCC(C)Nc1cc(/C=C/c2ccccc2Cl)nc2cc(Cl)ccc12 (stereo not given),Potency,[1],11.2 µM (active)
same,Potency,[2],inactive
same,Potency,[3],inactive
Cc1ncc(C[n+]2csc(CCOP(=O)(O)OP(=O)(O)O)c2C)c(N)n1,max response,[1],0.908% (inactive)
same,Potency,[2],inactive
same,Potency,[3],inactive
Nc1nc(=O)n([C@@H]2CS[C@H](CO)O2)cc1F,max response,[1],4.32% (inactive)
same,Potency,[2],inactive
same,Potency,[3],inactive
CCCCC(CC)CCC(CC(C)C)OS(=O)(=O)O (stereo not given),max response,[1],17.4% (inactive) and 3.69% (inactive)
same,Potency,[2],inactive
same,Potency,[3],inactive
CCOC(=O)Cc1ccc(-c2ccccc2)cc1,max response,[1],-12.4% (inactive)
same,Potency,[2],inactive
same,Potency,[3],inactive
NC(=O)OC[C@@H]1[C@H](NC(=O)/C(=N\OCC(=O)O)c2csc(N)n2)C(=O)N1S(=O)(=O)O,max response,[1],-1.55% (inactive)
same,Potency,[2],inactive
same,Potency,[3],inactive
CCN(CC)CCOC(=O)c1cccnc1,max response,[1],6.67% (inactive)
same,Potency,[2],inactive
same,Potency,[3],inactive
O=C1CCC(c2ccccc2)(C2CCN(Cc3ccccc3)CC2)C(=O)N1 (stereo not given),max response,[1],0.775% (inactive)
same,Potency,[2],inactive
same,Potency,[3],inactive
NC[C@H]1O[C@H](O[C@H]2[C@H](O)[C@@H](O[C@H]3O[C@H](CO)[C@@H](O)[C@H](N)[C@H]3O)[C@H](N)C[C@@H]2N)[C@H](O)[C@@H](O)[C@@H]1O,max response,[1],19.4% (inactive)
same,Potency,[2],inactive
same,Potency,[3],inactive
CC(CN1c2ccccc2Sc2cccnc21)N(C)C (stereo not given),max response,[1],4.99% (inactive)
same,Potency,[2],inactive
same,Potency,[3],inactive
C=C1[C@@H]2CC[C@@H](C2)C1(C)C,max response,[1],-12.4% (inactive)
same,Potency,[2],inactive
same,Potency,[3],inactive
CN1C(=O)OC(C)(C)C1=O,max response,[1],8.47% (inactive)
same,Potency,[2],inactive
same,Potency,[3],inactive
CNC(=O)[C@H](Cc1c[nH]c2ccccc12)NC(=O)[C@@H](CC(=O)NO)CC(C)C,max response,[1],-3.58% (inactive)
same,Potency,[2],inactive
same,Potency,[3],inactive
NCC[C@H](O)C(=O)N[C@@H]1C[C@H](N)[C@@H](O[C@H]2O[C@H](CN)[C@@H](O)[C@H](O)[C@H]2O)[C@H](O)[C@H]1O[C@H]1O[C@H](CO)[C@@H](O)[C@H](N)[C@H]1O,max response,[1],-2.69% (inactive)
same,Potency,[2],inactive
same,Potency,[3],inactive
O=C(O)CCC/C=C\C[C@@H]1[C@@H](/C=C/[C@@H](O)COc2cccc(C(F)(F)F)c2)[C@H](O)C[C@@H]1O,max response,[1],7.42% (inactive)
same,Potency,[2],inactive
same,Potency,[3],inactive
CC(=O)OCC1=C(C(=O)O)N2C(=O)[C@@H](NC(=O)Cc3ccccc3)[C@H]2SC1,max response,[1],7.9% (inactive)
same,Potency,[2],inactive
same,Potency,[3],inactive
OC1OC[C@@H](O)[C@H](O)[C@@H]1O (stereo not given in full),max response,[1],7.58% (inactive)
same,Potency,[2],inactive
same,Potency,[3],inactive
C=Cc1c(C)c2cc3nc(cc4[nH]c(cc5nc(cc1[nH]2)C(C)=C5CCC(=O)OC)c(CCC(=O)O)c4C)[C@@]1(C)C3=CC=C(C(=O)OC)[C@H]1C(=O)OC,remaining parasite growth % (stronger effect = lower value),[4],-0.398% [at 9.63 µM]
same,"activity, percent of control",[5],0.912% [at 9.63 µM]
same,"remaining proliferation (% of control), lower = more inhibition",[6],0.279% [at 9.63 µM]
same,Potency,[2],inactive
same,Potency,[3],inactive
CC1CS(=O)(=O)CCN1/N=C/c1ccc([N+](=O)[O-])o1 (stereo not given),Potency,[1],14.1 µM (active)
same,Potency,[2],inactive
same,Potency,[3],inactive
CC1(C)S[C@@H]2[C@H](N3C(=O)C(c4ccccc4)NC3(C)C)C(=O)N2[C@H]1C(=O)O (stereo not given in full),max response,[1],5.31% (inactive)
same,Potency,[2],inactive
same,Potency,[3],inactive
CC(=O)Nc1ccc(NC(=S)NC(=O)c2ccc(C(C)(C)C)cc2)cc1,max response,[1],-8.07% (inactive)
same,Potency,[2],inactive
same,Potency,[3],inactive
CCN1C(=O)NC(c2ccccc2)C1=O (stereo not given),max response,[1],13.2% (inactive)
same,Potency,[2],inactive
same,Potency,[3],inactive
CC(=O)N=c1sc(S(N)(=O)=O)nn1C,max response,[1],3.69% (inactive)
same,Potency,[2],inactive
same,Potency,[3],inactive
CCCCC(=O)O[C@H]1CC[C@H]2[C@@H]3CCc4cc(O)ccc4[C@H]3CC[C@]12C,max response,[1],-1.51% (inactive)
same,Potency,[2],inactive
same,Potency,[3],inactive
Cc1c(N)nc([C@H](CC(N)=O)NC[C@H](N)C(N)=O)nc1C(=O)N[C@H](C(=O)N[C@H](C)[C@@H](O)[C@H](C)C(=O)N[C@H](C(=O)NCCc1nc(-c2nc(C(=O)NCCCCN=C(N)N)cs2)cs1)[C@@H](C)O)[C@@H](O[C@@H]1O[C@@H](CO)[C@@H](O)[C@H](O)[C@@H]1O[C@H]1O[C@H](CO)[C@@H](O)[C@H](OC(N)=O)[C@@H]1O)c1cnc[nH]1,max response,[1],-1.54% (inactive) and 0.24% (inactive)
same,remaining parasite growth % (stronger effect = lower value),[4],83.7%
same,"activity, percent of control",[5],82.1%
same,"remaining proliferation (% of control), lower = more inhibition",[6],67.1%
same,Potency,[2],inactive
same,Potency,[3],inactive
